# Test results reported in the supplement of paper PMC8728848.
# About 410 targets per protein were measured; listed, in parts, are those with the strongest signals and a random draw of the rest.
# B1: E-Selectin (Homo sapiens), P16581 (protein)
# chain: MIASQFLSALTLVLLIKESGAWSYNTSTEAMTYDEASAYCQQRYTHLVAIQNKEEIEYLNSILSYSPSYYWIGIRKVNNVWVWVGTQKPLTEEAKNWAPGEPNNRQKDEDCVEIYIKREKDVGMWNDERCSKKKLALCYTAACTNTSCSGHGECVETINNYTCKCDPGFSGLKCEQIVNCTALESPEHGSLVCSHPLGNFSYNSSCSISCDRGYLPSSMETMQCMSSGEWSAPIPACNVVECDAVTNPANGFVECFQNPGSFPWNTTCTFDCEEGFELMGAQSLQCTSSGNWDNEKPTCKAVTCRAVRQPQNGSVRCSHSPAGEFTFKSSCNFTCEEGFMLQGPAQVECTTQGQWTQQIPVCEAFQCTALSNPERGYMNCLPSASGSFRYGSSCEFSCEQGFVLKGSKRLQCGPTGEWDNEKPTCEAVRCDAVHQPPKGLVRCAHSPIGEFTYKSSCAFSCEEGFELHGSTQLECTSQGQWTEEVPSCQVVKCSSLAVPGKINMSCSGEPVFGTVCKFACPEGWTLNGSAARTCGATGHWSGLLPTCEAPTESNIPLVAGLSAAGLSLLTLAPFLLWLRKCLRKAKKFVPASSCQSLESDGSYQKPSYIL
# B2: SP15308B-bot-339-22-339 (Bacteroides ovatus) (protein)
# chain: NEWEDEQYEQYVSFKAPIASGSDGVTTIYVRYKDNGKVTYQLPIIVSGSTVNSQDRDIHIAVDKDTLKTLNIERFSLYRPELWYTEMEEDKYEFPETVHIPAGSCVELLNIDFNLQDIDMLEKWVLPLTIVDDGSYAYQSHPRKNYAKALLKVVPFNNYSGSYTASSMKVYTYINGKPDTNARTTDKRTGYVVDNNSIFFYAGLINEDMDKDMRKKYKINVHFKEDGTLDMKQDDPSNEMEFELIGTPTYSSTSVMDATRPYLERRYVQIMFEYDFQDFTYGGSGTEVIPIKYRVAGSMTLLRNINTQIPDEDQQIEW
# What was measured:
# Assay in all cases: glycan array binding signal (z-score within array); higher = stronger binding
# Settings in all cases: glycan notation: IUPAC condensed, linker removed
# [1] = target: Fuc(a1-2)Gal(b1-4)[Fuc(a1-3)]GlcNAc(b1-3)Gal(b1-4)[Fuc(a1-3)]GlcNAc
# Outline: (§1)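 Arrays were curated from the Consortium for Functional Glycomics database, 3228 in total, and kept only where the protein sequence was available. Binding is expressed as a within-array Z-score. This score was averaged across arrays of the same protein sequence at different concentrations or buffers and across linkers, and negative values can be read as non-binding.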
# [2] = target: Fuc(a1-2)[Gal(a1-3)]Gal(b1-4)Glc
# Outline: as §1
# [3] = target: Fuc(a1-4)GlcNAc
# Outline: as §1
# [4] = target: Gal(a1-3)[Gal(a1-4)]Gal(b1-4)GlcNAc
# Outline: as §1
# [5] = target: Gal(b1-3)GlcNAc(b1-3)Gal(b1-4)GlcNAc
# Outline: as §1
# [6] = target: Gal(b1-4)Glc
# Outline: as §1
# [7] = target: Gal(b1-4)GlcNAc(b1-2)Man(a1-3)[Gal(b1-4)GlcNAc(b1-2)Man(a1-6)]Man(b1-4)GlcNAc(b1-4)GlcNAc
# Outline: as §1
# [8] = target: Gal(b1-4)GlcNAc(b1-3)Gal(b1-4)Glc
# Outline: as §1
# [9] = target: Gal(b1-4)GlcNAc(b1-3)[GlcNAc(b1-6)]Gal(b1-4)GlcNAc
# Outline: as §1
# [10] = target: Gal3S(b1-3)[Fuc(a1-4)]GlcNAc
# Outline: as §1
# [11] = target: Gal3S(b1-4)Glc
# Outline: as §1
# [12] = target: Gal4S6S(b1-4)GlcNAc
# Outline: as §1
# [13] = target: Gal6S(b1-4)Glc
# Outline: as §1
# [14] = target: Glc(b1-6)Glc
# Outline: as §1
# [15] = target: GlcNAc(b1-2)Gal(b1-3)GalNAc
# Outline: as §1
# [16] = target: GlcNAc(b1-3)Gal
# Outline: as §1
# [17] = target: GlcNAc(b1-3)GalNAc
# Outline: as §1
# [18] = target: GlcNAc(b1-3)[GlcNAc(b1-4)][GlcNAc(b1-6)]GlcNAc
# Outline: as §1
# [19] = target: GlcNAc(b1-3)[GlcNAc(b1-6)]GlcNAc(b1-4)GlcNAc
# Outline: as §1
# [20] = target: Man(a1-3)[Man(a1-6)]Man(a1-6)[Man(a1-3)]Man
# Outline: as §1
# [21] = target: Neu5Ac(a2-3)Gal(b1-3)GalNAc(b1-3)Gal(a1-4)Gal(b1-4)Glc
# Outline: as §1
# [22] = target: Neu5Ac(a2-3)Gal(b1-3)[Fuc(a1-4)]GlcNAc
# Outline: as §1
# [23] = target: Neu5Ac(a2-3)Gal(b1-3)[Fuc(a1-4)]GlcNAc(b1-3)Gal(b1-4)[Fuc(a1-3)]GlcNAc
# Outline: as §1
# [24] = target: Neu5Ac(a2-3)Gal(b1-4)GlcNAc(b1-2)Man(a1-3)[Neu5Ac(a2-3)Gal(b1-4)GlcNAc(b1-2)Man(a1-6)]Man(b1-4)GlcNAc(b1-4)GlcNAc
# Outline: as §1
# [25] = target: Neu5Ac(a2-3)Gal(b1-4)[Fuc(a1-3)]GlcNAc(b1-3)Gal
# Outline: as §1
# [26] = target: Neu5Ac(a2-6)Gal(b1-4)GlcNAc(b1-2)Man(a1-6)[GlcNAc(b1-2)Man(a1-3)]Man(b1-4)GlcNAc(b1-4)GlcNAc
# Outline: as §1
# [27] = target: Neu5Ac(a2-6)GalNAc(b1-4)GlcNAc
# Outline: as §1
# [28] = target: Neu5Ac9Ac(a2-6)Gal(b1-4)GlcNAc
# Outline: as §1
# [29] = target: Neu5Gc(a2-3)Gal(b1-3)[Fuc(a1-4)]GlcNAc
# Outline: as §1
# [30] = target: Neu5Gc(a2-6)GalNAc
# Outline: as §1
# [31] = target: GlcNAc(b1-2)[GlcNAc(b1-4)]Man(a1-3)[GlcNAc(b1-4)][GlcNAc(b1-2)[GlcNAc(b1-6)]Man(a1-6)]Man(b1-4)GlcNAc(b1-4)[Fuc(a1-6)]GlcNAc
# Outline: as §1
# [32] = target: GlcNAc(b1-4)GlcNAc(b1-4)GlcNAc
# Outline: as §1
# [33] = target: GlcNAc(b1-4)GlcNAc(b1-4)GlcNAc(b1-4)GlcNAc(b1-4)GlcNAc
# Outline: as §1
# [34] = target: Neu5Ac(a2-3)Gal
# Outline: as §1
# [35] = target: Neu5Ac(a2-3)Gal(b1-3)GlcNAc(b1-2)Man(a1-3)[Neu5Ac(a2-3)Gal(b1-3)GlcNAc(b1-2)Man(a1-6)]Man(b1-4)GlcNAc(b1-4)GlcNAc
# Outline: as §1
# [36] = target: Neu5Ac(a2-3)Gal(b1-3)]Neu5Ac(a2-3)Gal(b1-4)]GlcNAc
# Outline: as §1
# [37] = target: Neu5Ac(a2-3)Gal(b1-4)GlcNAc(b1-2)[Neu5Ac(a2-3)Gal(b1-4)GlcNAc(b1-4)]Man(a1-3)[GlcNAc(b1-4)][Neu5Ac(a2-3)Gal(b1-4)GlcNAc(b1-2)[Neu5Ac(a2-3)Gal(b1-4)GlcNAc(b1-6)]Man(a1-6)]Man(b1-4)GlcNAc(b1-4)GlcNAc
# Outline: as §1
# [38] = target: Neu5Ac(a2-3)Gal(b1-4)GlcNAc(b1-3)Gal(b1-4)GlcNAc(b1-3)GalNAc
# Outline: as §1
# [39] = target: Neu5Ac(a2-3)Gal(b1-4)[Fuc(a1-3)]GlcNAc(b1-3)GalNAc
# Outline: as §1
# [40] = target: Neu5Ac(a2-3)[GalNAc(b1-4)]Gal(b1-4)Glc
# Outline: as §1
# [41] = target: Neu5Ac(a2-6)Gal(b1-4)GlcNAc(b1-2)Man(a1-3)[Gal(b1-4)GlcNAc(b1-2)Man(a1-6)]Man(b1-4)GlcNAc(b1-4)GlcNAc
# Outline: as §1
# [42] = target: Neu5Ac(a2-6)Gal(b1-4)GlcNAc(b1-2)Man(a1-3)[Neu5Ac(a2-6)Gal(b1-4)GlcNAc(b1-2)Man(a1-6)]Man(b1-4)GlcNAc(b1-4)[Fuc(a1-6)]GlcNAc
# Outline: as §1
# [43] = target: Neu5Ac(a2-6)Gal(b1-4)GlcNAc(b1-2)Man(a1-6)Man(b1-4)GlcNAc(b1-4)GlcNAc
# Outline: as §1
# [44] = target: Neu5Ac(a2-6)Gal(b1-4)GlcNAc(b1-2)[Neu5Ac(a2-6)Gal(b1-4)GlcNAc(b1-6)]Man(a1-6)[Neu5Ac(a2-6)Gal(b1-4)GlcNAc(b1-2)Man(a1-3)][GlcNAc(b1-4)]Man(b1-4)GlcNAc(b1-4)GlcNAc
# Outline: as §1
# [45] = target: Neu5Ac(a2-6)Gal(b1-4)GlcNAc(b1-3)Gal(b1-4)GlcNAc(b1-3)Gal(b1-4)GlcNAc(b1-2)Man(a1-3)[Neu5Ac(a2-6)Gal(b1-4)GlcNAc(b1-3)Gal(b1-4)GlcNAc(b1-3)Gal(b1-4)GlcNAc(b1-2)Man(a1-6)]GalNAc
# Outline: as §1
# [46] = target: Neu5Ac(a2-6)Gal(b1-4)GlcNAc(b1-3)GalNAc
# Outline: as §1
# [47] = target: Neu5Ac(a2-6)GalNAc(b1-4)GlcNAc6S
# Outline: as §1
# [48] = target: Neu5Ac(a2-8)Neu5Ac(a2-3)[Gal(b1-3)GalNAc(b1-4)]Gal(b1-4)Glc
# Outline: as §1
# [49] = target: Neu5Ac(a2-8)Neu5Ac(a2-8)Neu5Ac(a2-3)Gal(b1-4)Glc
# Outline: as §1
# [50] = target: Neu5Gc(a2-3)Gal(b1-3)GlcNAc
# Outline: as §1
# [51] = target: Neu5Gc(a2-8)Neu5Gc(a2-3)Gal(b1-4)GlcNAc
# Outline: as §1
binder,measurement,setting,value
B1,glycan array binding signal (z-score),[1],-0.198
same,glycan array binding signal (z-score),[2],-0.226
same,glycan array binding signal (z-score),[3],-0.173
same,glycan array binding signal (z-score),[4],-0.265
same,glycan array binding signal (z-score),[5],-0.181
same,glycan array binding signal (z-score),[6],-0.251
same,glycan array binding signal (z-score),[7],-0.189
same,glycan array binding signal (z-score),[8],-0.075
same,glycan array binding signal (z-score),[9],-0.027
same,glycan array binding signal (z-score),[10],1.21
same,glycan array binding signal (z-score),[11],-0.07
same,glycan array binding signal (z-score),[12],0.276
same,glycan array binding signal (z-score),[13],-0.044
same,glycan array binding signal (z-score),[14],-0.134
same,glycan array binding signal (z-score),[15],-0.209
same,glycan array binding signal (z-score),[16],-0.024
same,glycan array binding signal (z-score),[17],-0.266
same,glycan array binding signal (z-score),[18],-0.261
same,glycan array binding signal (z-score),[19],-0.105
same,glycan array binding signal (z-score),[20],-0.209
same,glycan array binding signal (z-score),[21],-0.173
same,glycan array binding signal (z-score),[22],9.04
same,glycan array binding signal (z-score),[23],3.76
same,glycan array binding signal (z-score),[24],-0.122
same,glycan array binding signal (z-score),[25],3.07
same,glycan array binding signal (z-score),[26],-0.282
same,glycan array binding signal (z-score),[27],-0.117
same,glycan array binding signal (z-score),[28],-0.181
same,glycan array binding signal (z-score),[29],12.1
same,glycan array binding signal (z-score),[30],-0.239
B2,glycan array binding signal (z-score),[31],-0.263
same,glycan array binding signal (z-score),[32],-0.544
same,glycan array binding signal (z-score),[33],-0.482
same,glycan array binding signal (z-score),[34],-0.692
same,glycan array binding signal (z-score),[35],-0.211
same,glycan array binding signal (z-score),[36],-0.519
same,glycan array binding signal (z-score),[37],-0.547
same,glycan array binding signal (z-score),[38],-0.308
same,glycan array binding signal (z-score),[39],2.38
same,glycan array binding signal (z-score),[40],-0.526
same,glycan array binding signal (z-score),[41],0.001
same,glycan array binding signal (z-score),[42],1.73
same,glycan array binding signal (z-score),[43],-0.086
same,glycan array binding signal (z-score),[44],-0.729
same,glycan array binding signal (z-score),[45],0.664
same,glycan array binding signal (z-score),[46],-0.409
same,glycan array binding signal (z-score),[47],-0.231
same,glycan array binding signal (z-score),[48],-0.005
same,glycan array binding signal (z-score),[49],-0.189
same,glycan array binding signal (z-score),[50],-0.652
same,glycan array binding signal (z-score),[51],-0.454
